AmpC det inh = Promiscuous and Specific Inhibitors of AmpC Beta-Lactamase (assay with detergent); purified AmpC, nitrocefin hydrolysis with detergent; Potency, µM (titrated, usually from 28.7 µM), without a hit: at the top dose activity change, negative = inhibition; 71,000 compounds, 0.09% hits; AID 584, 2007; active = well fitted curve in the direction sought with a large enough effect; inconclusive = small, poorly fitted or top-dose-only effect; also: % is scaled to controls: 0 for no effect and ±100 for the full control effect
Target sequence (P00811 whole entry, looked up): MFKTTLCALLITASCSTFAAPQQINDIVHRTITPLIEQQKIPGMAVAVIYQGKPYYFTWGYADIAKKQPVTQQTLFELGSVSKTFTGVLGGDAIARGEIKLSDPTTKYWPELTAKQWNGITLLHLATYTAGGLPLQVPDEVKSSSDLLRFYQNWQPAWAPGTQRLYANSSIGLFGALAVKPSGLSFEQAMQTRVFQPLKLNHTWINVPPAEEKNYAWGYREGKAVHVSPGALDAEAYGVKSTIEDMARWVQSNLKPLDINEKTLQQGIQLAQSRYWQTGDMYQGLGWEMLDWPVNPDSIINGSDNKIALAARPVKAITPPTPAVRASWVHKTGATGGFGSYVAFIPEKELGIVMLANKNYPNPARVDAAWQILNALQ
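E. coli AmpC (5.3 nM) in 20 mM phosphate pH 7.0 with 0.01% Triton X-100, preincubated 15 min RT with compound; nitrocefin (2 uL of 800 uM stock) hydrolysis followed by 480 nm absorbance every 20 s over 4 min.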
Prx2 Sm inh = Schistosoma Mansoni Peroxiredoxins (Prx2) | Schistosoma mansoni peroxiredoxin 2 (Prx2) | S. mansoni Prx2 activity coupled to TGR/GSH (TGR is thioredoxin glutathione reductase), NADPH fluorescence loss, qHTS | Potency, µM | 65,000 compounds, 0.07% hits
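Coupled assay in which S. mansoni TGR passes NADPH reducing equivalents via glutathione to Prx2, which reduces H2O2. Compounds were preincubated 15 min at room temperature with 25 nM TGR/50 nM Prx2 mix. Kinetic NADPH fluorescence loss (ex 365/em 450 nm) was monitored.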
LT uptake inh = qHTS Assay for Anthrax Lethal Toxin Internalization; Cells, anthrax lethal toxin internalization, FRET ratio (460/530); Potency, µM (highest dose often 40 µM), without a hit: at the top dose activity change, negative = inhibition, actives largely listed as inhibitors; 70,000 compounds, 0.67% hits; AID 912, 2007; also: % is scaled to controls: 0 for no effect and ±100 for the full control effect; nearly all actives have a fitted effect of over 50% in size
AmpC inh no det = Promiscuous and Specific Inhibitors of AmpC Beta-Lactamase (assay without detergent); AmpC nitrocefin hydrolysis, absorbance 480 nm, no detergent; AID 585, 2007; P00811; 71,000 compounds, 1.8% hits; Potency, µM (doses to about 28.7 µM), without a hit: at the top dose activity change, negative = inhibition; also: % of control where 0% means no effect
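AmpC in 20 mM phosphate buffer pH 7.0 was preincubated 15 min at room temperature with compounds. Nitrocefin (800 uM stock) was then added and hydrolysis followed at 480 nm every 20 s for 4 min.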
Numbers without * were called inactive; ? = inconclusive; . = not tested or not shown; [ ] = remark or other dose. Rows were chosen to be rich in hits. Some 2.6% of all compounds tested hit in one or more screens of this group. Unless noted, calls follow the shape of the full dose curve. Potency is read from the fitted curve at half-maximal effect.

SMILES	AmpC det inh	Prx2 Sm inh	LT uptake inh	AmpC inh no det
CN(CCC(=O)O)C1=Nc2ccc(Cl)cc2C(c2ccccc2)=[N+]([O-])C1	0%[5.75 µM]	>57	?	-9%[5.75 µM]
C#CCCCO/N=C1/C[C@@H](O)[C@@H](O)[C@@H]2[C@@H]3C(=O)N(CC)C(=O)[C@H]3CC[C@H]12	.	.	-1%[8 µM]	.
CCCCN(C)C(=O)c1ccc(CS(=O)(=O)c2ccccc2C)o1	12%	>57	-7%	4µM*[single pt active]
COC(=O)c1ccc2c(=O)n(Cc3ccco3)c(SCC(=O)Nc3ccc(C)c(Cl)c3)nc2c1	-2%	>57	-4%	13µM*
Cc1nc2cnc(N3CCNCC3)nc2n(CCC#N)c1=O	-1%	>57	-3%	18%
CSc1nc2ccccc2n1CC(=O)Nc1ccccc1	4%	.	16µM*	6%
CCn1c(=O)c2cc(C(=O)N3CCCC3)sc2c2ccccc21	14%	>57	-10%	4µM*[single pt active]
COc1ccc(C2CC(c3cccc(C)c3)n3ncnc3N2)cc1 (stereo unspecified)	15%	>57	-2%	4µM*[single pt active]
Cc1ccc(-n2nc(C)c3c(-c4cccs4)c(C#N)c(N)nc32)cc1	3%	>57	?	-10%
CCCCCCCCCCCC1=C(O)C(=O)C=C(O)C1=O	-14%	>57	?	4µM*
COC(=O)[C@@H](NC(=O)c1cc(-c2ccccc2)nc2ccccc12)c1ccccc1	-3%	>57	.	36%
O=C(Nc1ccccc1)Nc1ccc(S(=O)(=O)N2CCCCC2)cc1	-2%	>57	?	-23%
CCCCOC(=O)Nc1ccc(S(=O)(=O)Nc2cc(C)nc(C)n2)cc1	12%	>57	?	3.2µM*[single pt active]
CC(=O)NCc1ccc(-c2csc(N)n2)s1	13%	>57	10µM*	-12%
O=C(CSc1nnc(-c2ccccc2F)o1)OCc1ccccc1	12%	>57	3%	10%
CC1(C(=O)NCc2cccnc2)CCC(=O)N1CCc1ccccc1 (stereo unspecified)	16%	>57	-8%	4µM*[single pt active]
CC(=O)OC(C)C	8%	.	6%	-14%
N#Cc1c(-c2ccccc2)no[n+]1[O-]	0%	8.7*	-5%	3%
O=C(NCCc1ccccc1)C1CCCN(S(=O)(=O)c2cccnc2)C1 (stereo unspecified)	-1%	>57	-1%	3%
O=C(O)[C@H](CCc1ccccc1)N1C(=O)c2ccccc2C1=O	-3%[5.75 µM]	>57	-4%[8 µM]	6%[5.75 µM]
COc1ccc(C2CC(c3ccc(Cl)cc3Cl)n3nc(N)nc3N2)cc1 (stereo unspecified)	14%	>57	14%	108%
O=C(Nc1ccc(S(=O)(=O)N2CCc3ccccc32)cc1)c1ccc2c(c1)OCO2	2%	>57	?	13µM*
Cc1nn(-c2nc3ccccc3s2)c(C)c1Oc1ccccc1O	-5%	>57	10µM*	-24%
CC(C)=NOCc1ccc(-c2cn([C@@H]3COC[C@@H]3O)nn2)cc1	.	.	9%[1.6 µM]	.
COc1ccc(C(C)N2CC34C=CC(O3)C(C(=O)OCC(C)C)C4C2=O)cc1 (stereo unspecified)	15%	>57	-9%	4µM*[single pt active]
SMILES	AmpC det inh	Prx2 Sm inh	LT uptake inh	AmpC inh no det
CCc1ccc(NC(=O)Cn2c(SC)nc3ccccc32)cc1	5%	>57	?	47%
COc1ccc(-c2nc3cnc(N4CCNCC4)nc3n(CCc3ccccc3)c2=O)cc1	-2%	>57	?	94%
CN1[C@@H](c2ccccc2)CC(=NO)C[C@H]1c1ccccc1	-2%[5.75 µM]	>57	-4%[8 µM]	4%[5.75 µM]
COC(=O)C(C)Sc1nnc(Cc2cc(=O)[nH]c(=O)[nH]2)n1-c1ccc(OC)cc1 (stereo unspecified)	13%	>57	-12%	4µM*[single pt active]
O=C(NCCC1=CCCCC1)C1CCCN(S(=O)(=O)c2cccc3cccnc23)C1 (stereo unspecified)	0%	>57	-27%	63%
CCC/C=C(\CCC)C(NC(=O)C(C)(C)C)c1ccc(C(=O)OC)cc1 (stereo unspecified)	-5%	>57	-1%	89%
Nc1c(S(N)(=O)=O)cc(S(N)(=O)=O)cc1S(N)(=O)=O	-4%[5.75 µM]	>57	?	-6%[5.75 µM]
Cc1cc(N2CCN(C)CC2)nc2ccc(NC(=O)c3ccc4c(c3)OCO4)cc12	-2%	>57	?	84%
COc1ccc(OC)c(NC2c3ccccc3C(=O)N2Cc2ccc3c(c2)OCO3)c1 (stereo unspecified)	15%	>57	?	4µM*[single pt active]
Cc1oc(C(C)(C)C)cc1C(=O)Nc1ccc2c(c1)OCCO2	-2%	>57	?	16%
CN(C)c1ccc(/C=c2\sc3n(c2=O)CCCN=3)cc1	-7%	>57	-3%	25%
